The results in this text go back to article PMC5540273 (PLoS ONE, 2017).

Assay [1] has as its system AKT2.
The test system of assay [2] is AKT3.
The subject of assay [3] is T1, AMPK-alpha1.
T1 construct: gene PRKAA1

Assay [4] deals with T2, ARK5.
T2 construct: gene NUAK1

Assay [5] has as its system T3, ASK1.
T3 construct: gene MAP3K5

The test system of assay [6] is T4, ASK2.
T4 construct: gene MAP3K6

For assay [7], the system named is AXL.

Bounds are passed on as bounds.
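Also: kd values determined as follow-up on hits from a single-replicate KINOMEscan panel screen.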

Take `CS(=O)(=O)c1ccc(-c2nc3n(c2-c2ccncc2)CCC3)cc1` [SKF-105942]: in assay [1], the Kd (usually the concentration at which binding is half-saturated) is over 10 µM.

Consider `CCCc1ccc(S(=O)(=O)NC2CCN(c3ccnc(Nc4ccc(F)cc4)n3)C2)cc1` (stereo not shown) [GSK1379715], for which the Kd in assay [1] was over 10 µM.

`Cc1c(Cn2ccn3c(=O)cc(N4CCOCC4)nc23)cccc1C(F)(F)F` [GSK2289044] gave a Kd in assay [2] of over 10 µM.

The molecule `Nc1nc(-c2nccs2)c(-c2ccnc3ccccc23)s1` [GW693542] gave a Kd in assay [2] of over 10 µM.

As for `Cc1nnc(-c2ccc3occ(-c4ccc(S(C)=O)cc4)c3c2)[nH]1` (stereo not shown), in assay [3], the Kd is over 10 µM.

Molecule `Cc1ccc(-c2cc(-c3c[nH]nc3-c3ccccn3)ccn2)cc1` [GW684088] came in with a Kd in assay [4] of over 10 µM.

Consider `CC(C)(C)c1ccc(C(=O)Nc2cn3cc(-c4cccnc4)ccc3n2)cc1`, for which the Kd in assay [5] was 0.064 µM.

In assay [5], `CC(C)(C)c1ccc(C(=O)Nc2cn3cc(Cl)ccc3n2)cc1` displayed a Kd of 1.5 µM.

In the case of `CSc1nn2c(=O)cc(N3CCOCC3)nc2n1Cc1cccc(C(F)(F)F)c1C` [GSK2363608], the Kd in assay [6] is over 10 µM.

For the molecule `O=c1cc(N2CCOCC2)nc2n(Cc3cccc(Cl)c3Cl)ccn12` [GSK2286295], the Kd in assay [7] is over 10 µM.
